Bioassay records: PubChem, NMMLSC
Cdc42 wt GTP: modulators (inhibitors or activators) of GTP binding to human Cdc42 wildtype | P60953 | GST-Cdc42 beads, Bodipy-GTP binding, flow cytometry; actives lie on both sides | percent activity (GTP binding), % at 10 µM | 190,000 compounds, 0.2% hits | AID 761;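 active = percent activity GTP binding at least 20 points away from the 100% baseline, either down as inhibitor or up as activator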;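 also: median bead fluorescence of bound Bodipy-FL-GTP at 100 nM; 0% = excess unlabeled GTP control and 100% = no compound control; below 100% means less GTP binding so inhibitor and above means activator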
Target sequence (P60953 whole entry, looked up): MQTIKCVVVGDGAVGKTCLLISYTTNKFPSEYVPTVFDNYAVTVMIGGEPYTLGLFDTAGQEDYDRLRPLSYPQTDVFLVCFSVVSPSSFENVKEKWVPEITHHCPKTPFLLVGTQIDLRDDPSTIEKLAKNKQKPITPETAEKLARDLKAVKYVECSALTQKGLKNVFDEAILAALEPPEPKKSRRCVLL
Rac1 wt GTP bind: modulators of human Rac1 wildtype GTP binding; GST-Rac1 beads, fluorescent GTP binding, flow cytometry; actives lie on both sides; 0 = cold GTP competed, 100 = untreated; AID 757; P63000; 190,000 compounds, 0.27% hits; GTP binding activity (% of control), % at 10 µM;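 active = GTP binding activity at least 20 points away from the 100% control level, either lower or higher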
Rab2A wt mod: changes GTP binding to wildtype dog Rab2A, up or down; P61105; GST-Rab2 wt beads, Bodipy-GTP binding, flow cytometry; GTP binding activity, % at 10 µM; 190,000 compounds, 0.19% hits;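 active = GTP binding activity at least 20 points away from 100%, either lowered or raised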;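 also: 0% = beads with excess unlabeled GTP and 100% = no-compound control corrected for plate trend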
HRas wt GTP: changes GTP binding to wildtype human HRas | GST-Ras wt beads, Bodipy-FL-GTP binding, flow cytometry; actives lie on both sides | GTP binding activity, % at 10 µM | 190,000 compounds, 0.14% hits;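 active = GTP binding activity at least 20% away from the 100% baseline, either lowered as inhibitor or raised as activator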;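 also: 0% = unlabeled GTP competition control and 100% = no-compound control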
Target sequence (P01112 whole entry, looked up): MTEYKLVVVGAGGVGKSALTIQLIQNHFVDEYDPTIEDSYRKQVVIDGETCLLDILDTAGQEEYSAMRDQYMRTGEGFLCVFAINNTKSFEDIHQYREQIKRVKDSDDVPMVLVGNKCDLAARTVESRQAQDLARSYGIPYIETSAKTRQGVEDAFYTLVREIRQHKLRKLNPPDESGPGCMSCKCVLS
Rab7 wt GTP bind: alters GTP binding to wildtype dog Rab7; GTP binding activity (percent of control), % at 10 µM; 190,000 compounds, 0.055% hits; GST-Rab7 beads, fluorescent GTP binding, flow cytometry; actives lie on both sides; untreated = 100%, excess cold GTP = 0%;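 active = fluorescent GTP binding to Rab7 beads changed by at least 20 points from the 100% baseline, either direction, mostly lower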;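 also: median green fluorescence of bound Bodipy-FL-GTP per Rab7 bead population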
Rac1 mut GTP: modulators of GTP binding to human Rac1 activated mutant; P63000; 190,000 compounds, 0.11% hits; percent activity (GTP binding), % at 10 µM; AID 764; GST-Rac1 activated beads, fluorescent GTP binding, flow cytometry; actives lie on both sides; 100% means binding = to untreated wells;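 active = GTP binding at least 20 percentage points away from the 100% baseline, in either direction, so actives lie on both sides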
Numbers without * were called inactive; [ ] = another dose, or the depositor's remark. An excerpt weighted towards active compounds, which were near 0.38% of everything screened.

What do the screens show for `COc1ccc(CC(=O)OCc2cc(=O)n3cc(Br)ccc3n2)cc1OC`?
Cdc42 wt GTP: 100; Rac1 wt GTP bind: 101; Rab2A wt mod: 97; HRas wt GTP: 98; Rab7 wt GTP bind: 97; Rac1 mut GTP: 98

What do the screens show for `O=c1c2ccccc2nc2c3ccccc3c(NCc3ccccn3)nn12`?
Cdc42 wt GTP: 75*; Rac1 wt GTP bind: 65*; Rab2A wt mod: 74*; HRas wt GTP: 76*; Rab7 wt GTP bind: 87; Rac1 mut GTP: 82

What do the screens show for `COc1ccc(-n2cc(-c3ccccc3)c3c(=O)[nH]cnc32)cc1`?
Cdc42 wt GTP: 110; Rac1 wt GTP bind: 121*[activator]; Rab2A wt mod: 106; HRas wt GTP: 108; Rab7 wt GTP bind: 104; Rac1 mut GTP: 104

How did CCCC(C)C(=O)Nc1ccc(S(=O)(=O)Nc2nccs2)cc1 (configuration not stated) do in these assays?
Cdc42 wt GTP: 98; Rac1 wt GTP bind: 98; Rab2A wt mod: 100; HRas wt GTP: 96; Rab7 wt GTP bind: 102; Rac1 mut GTP: 94

What do the screens show for `Cc1ccc(-c2nc3ccccc3[nH]2)cc1NC(=O)/C=C/c1ccco1`?
Cdc42 wt GTP: 104; Rac1 wt GTP bind: 102; Rab2A wt mod: 102; HRas wt GTP: 102; Rab7 wt GTP bind: 104; Rac1 mut GTP: 101

What do the screens show for `Cc1c(N2C(=O)/C(=C\c3ccc(N(C)C)cc3)N(C)C2=S)c(=O)n(-c2ccccc2)n1C`?
Cdc42 wt GTP: 102; Rac1 wt GTP bind: 105; Rab2A wt mod: 101; HRas wt GTP: 103; Rab7 wt GTP bind: 101; Rac1 mut GTP: 102

Results for CC(=O)Nc1ccnc(-c2cccnc2)n1 ?
Cdc42 wt GTP: 93; Rac1 wt GTP bind: 96; Rab2A wt mod: 95; HRas wt GTP: 96; Rab7 wt GTP bind: 99; Rac1 mut GTP: 95

How did COc1cccc(Nc2ncc(C(=O)O)c3ccccc23)c1 do in these assays?
Cdc42 wt GTP: 105; Rac1 wt GTP bind: 102; Rab2A wt mod: 102; HRas wt GTP: 104; Rab7 wt GTP bind: 95; Rac1 mut GTP: 100

Results for CCNc1cc2n(c(=O)n1)CCc1cc(OC)c(OC)cc1-2 ?
Cdc42 wt GTP: 88; Rac1 wt GTP bind: 86; Rab2A wt mod: 86; HRas wt GTP: 86; Rab7 wt GTP bind: 87; Rac1 mut GTP: 87

Results for O=C(O)c1ccccc1Sc1ncnc2sc3c(c12)CCC3 ?
Cdc42 wt GTP: 129*[activator]; Rac1 wt GTP bind: 123*[activator]; Rab2A wt mod: 124*[activator]; HRas wt GTP: 121*[activator]; Rab7 wt GTP bind: 107; Rac1 mut GTP: 123*[activator]

Results for O=c1[nH]cnc2c1N=C(c1cccc([N+](=O)[O-])c1)CC(c1ccccc1)N2 (configuration not stated) ?
Cdc42 wt GTP: 98; Rac1 wt GTP bind: 100; Rab2A wt mod: 100; HRas wt GTP: 100; Rab7 wt GTP bind: 111; Rac1 mut GTP: 96

How did CCOC(=O)c1c2c3c(c(Cl)ccc3[nH]c1=O)C(=O)c1ccccc1-2 do in these assays?
Cdc42 wt GTP: 41*; Rac1 wt GTP bind: 45*; Rab2A wt mod: 44*; HRas wt GTP: 44*; Rab7 wt GTP bind: 88; Rac1 mut GTP: 65*

Results for CCCCCCCCSc1nnc2[nH]c(=O)cc(N)n12 ?
Cdc42 wt GTP: 69*; HRas wt GTP: 84

Results for CC(C)c1nc2oc3c(=O)[nH]cnc3c2c2c1CCC2 ?
Cdc42 wt GTP: 70*; Rac1 wt GTP bind: 79*; Rab2A wt mod: 73*; HRas wt GTP: 74*; Rab7 wt GTP bind: 81; Rac1 mut GTP: 82

How did C=CCSc1nc(N)c(C#N)c(-c2ccc(C)cc2)c1C#N do in these assays?
Cdc42 wt GTP: 78*; Rac1 wt GTP bind: 78*; Rab2A wt mod: 87; HRas wt GTP: 85; Rab7 wt GTP bind: 94; Rac1 mut GTP: 86

Results for N#C/C(=C/c1ccc(-c2cc(C(=O)O)cc(C(=O)O)c2)o1)c1nc2ccccc2s1 ?
Cdc42 wt GTP: 71*; Rac1 wt GTP bind: 70*; Rab2A wt mod: 67*; HRas wt GTP: 75*; Rab7 wt GTP bind: 86; Rac1 mut GTP: 77*

How did Brc1ccc(-c2ccc(/C=N/Nc3nc4ccccc4[nH]3)o2)cc1 do in these assays?
Cdc42 wt GTP: 99; Rac1 wt GTP bind: 103; Rab2A wt mod: 98; HRas wt GTP: 99; Rab7 wt GTP bind: 101; Rac1 mut GTP: 98

How did CS(=O)(=O)c1ccc(S(=O)CC(=O)Oc2ccc(Cl)cc2)c([N+](=O)[O-])c1 (configuration not stated) do in these assays?
Cdc42 wt GTP: 91; Rac1 wt GTP bind: 94; Rab2A wt mod: 95; HRas wt GTP: 93; Rab7 wt GTP bind: 102; Rac1 mut GTP: 92

What do the screens show for `COc1cccc(OC)c1-c1nn2c(-c3cc(-c4ccccc4)n[nH]3)nnc2s1`?
Cdc42 wt GTP: 179*[activator]; Rac1 wt GTP bind: 206*[activator]; Rab2A wt mod: 167*[activator]; HRas wt GTP: 162*[activator]; Rab7 wt GTP bind: inconclusive; Rac1 mut GTP: inconclusive

How did Cc1ccc(-c2nn(C)c(=O)c3ccccc23)cc1CNC(=O)c1ccco1 do in these assays?
Cdc42 wt GTP: 109; Rac1 wt GTP bind: 111; Rab2A wt mod: 109; HRas wt GTP: 108; Rab7 wt GTP bind: 106; Rac1 mut GTP: 104

What do the screens show for `O=C(CCNS(=O)(=O)c1cccc2nsnc12)N1CCN(c2ccccn2)CC1`?
Cdc42 wt GTP: 122*[activator]; Rac1 wt GTP bind: 138*[activator]; Rab2A wt mod: 110; HRas wt GTP: 107; Rab7 wt GTP bind: 104; Rac1 mut GTP: 109

What do the screens show for `Cc1ccc2c(c1)c1nnc(SCC(=O)Nc3ccccc3C(F)(F)F)nc1n2CC(=O)O`?
Cdc42 wt GTP: 90; Rac1 wt GTP bind: 86; Rab2A wt mod: 89; HRas wt GTP: 91; Rab7 wt GTP bind: 94; Rac1 mut GTP: 91

What do the screens show for `Nc1c(S(=O)(=O)c2cccc(Cl)c2)c2nc3ccccc3nc2n1/N=C/c1ccc(O)c(O)c1`?
Cdc42 wt GTP: 63*; Rac1 wt GTP bind: 79*; Rab2A wt mod: 76*; HRas wt GTP: 63*; Rab7 wt GTP bind: inconclusive; Rac1 mut GTP: 80

Results for Cc1ccc(-c2ccc(/C=C(\C#N)C(=O)Nc3cc(C)nn3-c3ccccc3)o2)cc1 ?
Cdc42 wt GTP: 101; Rac1 wt GTP bind: 97; Rab2A wt mod: 109; HRas wt GTP: 127*[activator]; Rab7 wt GTP bind: 107; Rac1 mut GTP: 120*[activator]

How did CCOc1ccccc1C(=O)NC(C(=O)Nc1cccc(S(N)(=O)=O)c1)C(C)C (configuration not stated) do in these assays?
Cdc42 wt GTP: 96; Rac1 wt GTP bind: 101; Rab2A wt mod: 105; HRas wt GTP: 103; Rab7 wt GTP bind: 107; Rac1 mut GTP: 97
